One assay deals with PAD. Nature of the assay: qHTS profiling for inhibitors of Plasmodium falciparum proliferation (AID 504749). Further: potency means the concentration at half of the fitted maximal effect. Particulars: P. falciparum in erythrocytes, SYBR Green DNA, 72 h; series mostly up to 28.7 µM. In a few lines: (§1)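 SYBR Green fluorescence (ex 485 nm, em 535 nm) reports parasite DNA after 72 h compound exposure of infected red cells at 0.3% parasitemia, 2.5% hematocrit; signal normalized to 0.29 uM artemisinin and vehicle wells.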

A further assay relates to PC15. The assay is described as above. Particulars: P. falciparum in erythrocytes, SYBR Green DNA, 72 h; series mostly up to 28.7 µM. In a few lines:
as §1

The subject of the next assay is PC26. The description is as above. The following applies: P. falciparum in erythrocytes, SYBR Green DNA, 72 h; series mostly up to 28.7 µM. In a few lines: as §1
The next assay deals with PC49. Described as above. Particulars: P. falciparum in erythrocytes, SYBR Green DNA, 72 h; series mostly up to 28.7 µM. In a few lines: as §1
In another assay the test system is SC27B. Described as above. Particulars: P. falciparum in erythrocytes, SYBR Green DNA, 72 h; series mostly up to 28.7 µM. The method, boiled down: as §1
The next assay relates to TAB109. Described as above. Particulars: P. falciparum in erythrocytes, SYBR Green DNA, 72 h; series mostly up to 28.7 µM. In a few lines: as §1
The test system of a further assay is TAB113. The assay is described as above. Particulars: P. falciparum in erythrocytes, SYBR Green DNA, 72 h; series mostly up to 28.7 µM. In a few lines:
as §1

The next assay has as its system TAB165. The assay is described as above. Particulars: P. falciparum in erythrocytes, SYBR Green DNA, 72 h; series mostly up to 28.7 µM. In a few lines:
as §1

A further assay relates to W2. The description is as above. Particulars: P. falciparum in erythrocytes, SYBR Green DNA, 72 h; series mostly up to 28.7 µM. In a few lines: as §1
The subject of a further assay is CRL-7250. Nature of the assay: Cytotoxic Profiling of Annotated Libraries Using Quantitative High-Throughput Screening (AID 1296008). On max response: on the % scale 0 is the no-effect control and ±100 the full control effect. Particulars: Five cell lines viability, CellTiter-Glo ATP luminescence, 48-72 h; max response: stronger effect = lower value. In a few lines: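 Cells exposed to compounds for 48 or 72 hr at 37 degrees Celsius. Viability read as ATP-coupled luminescence with CellTiter-Glo after 10 min at room temperature.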

Values joined by “and” are separate entries in the source; they are usually repeats but may differ in a detail not shown here. Equal entries are not always repeated. Records with an inconclusive call do not appear. A number with no mark means an inactive call. Active and inactive are the calls of the source. The call rests on the fitted dose curve; in most records, active means well fitted inhibition curve with a large enough effect; inconclusive means small, poorly fitted or top-dose-only effect; inactive means flat fitted curve, though single readings scatter.
Further: nearly all actives have a fitted effect of over 60% in size.

On to `Nc1nc2c(ncn2COCCO)c(=O)[nH]1`, for which the Potency result with PAD, in the assay on PC15, in the assay on PC26, with PC49, in the assay with SC27B and in the assay on TAB109 was “inactive” each time. The Potency result with TAB113, in the assay with TAB165 and with W2 was “inactive” each time.
Take `NCCc1ccc(O)c(O)c1`: the Potency result in the assay with PAD, in the assay with PC15, in the assay with PC26, with PC49, with SC27B and with TAB109 was “inactive” each time. For the same compound, the Potency result with TAB113 and with TAB165 was “inactive” each time. Also, the max response in the assay with CRL-7250 was 1.67% and -14%.
For the compound `Cc1ccccc1C(OCCN(C)C)c1ccccc1` (stereo not given), the Potency result in the assay on PAD and with PC49 was “inactive” throughout. In addition, the figures for the Potency in the assay on TAB165 and with W2 were 7.94 µM (active) and 4.26 µM (active), respectively. In the assay on CRL-7250, the outcome was inactive.
Take `Nc1nc2ccc(OC(F)(F)F)cc2s1`: the Potency entry in the assay with PAD, with PC15, in the assay on PC26, in the assay with PC49, with TAB109 and with TAB113 was “inactive” each time. Moreover, the Potency result with TAB165 and with W2 was “inactive” throughout. Further, the result with CRL-7250 was inactive.
Turning to `CCOC(=O)C1=C[C@@]2(CC)CCCN3CCc4c(n1c1ccccc41)[C@H]32`, the values for the Potency in the assay with PC26 and in the assay with W2 were 15.1 µM (active) and 4.78 µM (active), respectively.
Consider `C1COC(NC(C2CC2)C2CC2)=N1`, for which the Potency with PAD was 11.2 µM (active). The Potency result in the assay with PC15, in the assay with PC49, in the assay on SC27B, in the assay on TAB113 and with W2 was “inactive” each time. In addition, the max response with CRL-7250 is 1.84% and -1.88%.
`Clc1ccc(Nc2nnc(Cc3ccncc3)c3ccccc23)cc1`: the Potency result in the assay on PC15, in the assay with PC26, with PC49, in the assay on SC27B, in the assay with TAB109 and in the assay on TAB113 was “inactive” throughout. In addition, the Potency in the assay on TAB165 was 12.6 µM (active). The max response in the assay with CRL-7250 is 1.53% and -11.9% and 0.195%.
Consider `Nc1ccc(S(=O)(=O)Nc2ccnn2-c2ccccc2)cc1`, for which the Potency result in the assay on PAD, in the assay on PC15, in the assay with PC26, with PC49, in the assay on SC27B and in the assay with TAB109 was “inactive” throughout. For the same compound, the Potency entry in the assay on TAB113, in the assay on TAB165 and in the assay on W2 was “inactive” each time. Besides, the compound was classed as inactive in the assay on CRL-7250.
In the case of `O=C1CCc2cc(OCCCCc3nnnn3C3CCCCC3)ccc2N1`, the Potency entry in the assay on TAB109 and in the assay with W2 was “inactive” in each case. Further, in the assay with CRL-7250, the max response is -14.2% and -108%.
With `NNCCc1ccccc1`, the Potency result with PAD, with PC15, in the assay with PC26, with PC49, in the assay on SC27B and in the assay with TAB109 was “inactive” each time. For the same compound, in the assay with TAB113, the Potency entry was “inactive”. The compound was classed as inactive in the assay with CRL-7250.
For `OC(CN1CCC(Cc2ccc(F)cc2)CC1)c1ccc(Cl)cc1` (stereo not given), the Potency in the assay on PAD was 0.631 µM (active); in the assay with PC15, 2 µM (active); in the assay on PC26 it was 1.51 µM (active); with PC49, 1.58 µM (active); in the assay on SC27B, 1.58 µM (active); in the assay on TAB109, 1.78 µM (active). Also, the results for the Potency with TAB113, in the assay on TAB165 and in the assay with W2 were 1.41 µM (active), 1.26 µM (active) and 0.379 µM (active), respectively. Besides, the max response in the assay with CRL-7250 was 0.243% and -6.71%.
As for `O=c1[nH]cnc2[nH]ncc12`, the Potency result in the assay on PAD, in the assay on PC15, in the assay on PC26, in the assay on PC49, in the assay on SC27B and in the assay with TAB109 was “inactive” throughout. The Potency entry in the assay with TAB113, in the assay with TAB165 and in the assay on W2 was “inactive” throughout. The max response in the assay with CRL-7250 was 2.71% and -1.4%.
For `CC(c1cc2ccccc2s1)N(O)C(N)=O` (stereo not given), the Potency result with PAD, with PC15, in the assay with PC49, in the assay on SC27B, in the assay with TAB109 and in the assay on TAB113 was “inactive” throughout. The Potency entry in the assay with TAB165 and in the assay on W2 was “inactive” throughout. In addition, in the assay with CRL-7250, the max response was -2.06%. Besides, the compound was classed as inactive with CRL-7250.
Turning to `N[C@@H]1CONC1=O`, the Potency result in the assay on PAD, in the assay with PC15, in the assay with PC26, in the assay on PC49, in the assay with SC27B and in the assay with TAB113 was “inactive” each time. The Potency entry in the assay on TAB165 and with W2 was “inactive” each time.
Regarding `CC(=O)Oc1ccccc1C(=O)O`, the Potency result in the assay with PAD, in the assay on PC15, in the assay with PC49, in the assay on SC27B, in the assay with TAB109 and in the assay with TAB113 was “inactive” each time. In addition, the Potency entry with TAB165 and with W2 was “inactive” throughout. For the same compound, the max response in the assay on CRL-7250 was 0.351% and -4.5%.
As for `N=c1nc(N2CCCCC2)cc(N)n1O`, the Potency entry in the assay on PAD, in the assay on PC15, in the assay with PC26, with PC49, in the assay on SC27B and with TAB109 was “inactive” in each case. In addition, the Potency entry in the assay with TAB113, with TAB165 and in the assay with W2 was “inactive” in each case. In addition, the max response in the assay on CRL-7250 is -9.52% and -1.74%.
For `Oc1ccc(C2CNCCc3c2cc(O)c(O)c3Cl)cc1` (stereo not given), the Potency result in the assay on PAD, in the assay on PC15, in the assay on PC26, in the assay with PC49, with SC27B and in the assay on TAB109 was “inactive” each time. For the same compound, the Potency entry in the assay with TAB113 and in the assay with TAB165 was “inactive” in each case.
Take `COc1ccc2nc(S(=O)Cc3ncc(C)c(OC)c3C)[nH]c2c1` (stereo not given): the Potency result in the assay on PC15, in the assay with PC49, with SC27B, with TAB109 and in the assay on TAB113 was “inactive” in each case.
